Only some compounds are listed: those with a hit (about 19% of all), similar ones and a draw of the others.
HT1080 IDH1KD tx – kills HT-1080 cells with IDH1 knockdown | Potency, µM (highest dose often 46.1 µM), most hits filed as cytotoxic | AID 686971 | HT-1080 IDH1 knockdown viability, ATP luminescence, 48 h | 360,000 tested, 2% active
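% activity derives from luminescence (CellTiter-Glo), normalised to DMSO and no-cell wells. HT-1080-IDH1KD cells, 750/well, had 48 h compound exposure at 37 °C.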
DT40 TDP1 no CPT – qHTS for Inhibitors of human tyrosyl-DNA phosphodiesterase 1 (TDP1): qHTS in cells in absence of CPT; AID 686978, 2013; 420,000 tested, 15% active; Potency, µM (titrated, usually from 46.2 µM), actives largely listed as inhibitors; DT40 Tdp1-/- hTDP1 cells, no CPT, ATP luminescence, 48 h; note: nearly all actives have a fitted effect of over 55% in size
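Luminescent ATP content (CellTiter-Glo) served as the growth readout. Knockout chicken DT40 cells expressing human TDP1 were exposed to compounds without camptothecin for a minimum 48 hr at 37 °C.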
HT1080NT lethal – kills 2HG-producing HT-1080-NT fibrosarcoma cells; AID 686970; 360,000 tested, 1.6% active; Potency, µM (titrated, usually from 46.1 µM), hits mostly cytotoxic; HT-1080-NT fibrosarcoma viability, CellTiter-Glo ATP luminescence, 48 h;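 note: NT is the 2HG producing partner of a matched IDH1 knockdown line; nearly all actives have a fitted effect of over 55% in size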
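750 cells/well, RPMI + 5% FBS; 2 h settle, compound pin-transfer, 48 h at 37 degrees C. CellTiter-Glo 10 min RT, luminescence. Normalized to DMSO and media-only wells.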
IL-1B inflam inh – blocks inflammasome-driven IL-1 beta release; THP-1 LPS/ATP IL-1B secretion, AlphaLISA, 16 h; hits give low values; activity change, % at 57.5 µM; 360,000 tested, 4.7% active; AID 743279; in the data active = activity change below about -50%; inconclusive = mostly about -30% to -49%
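THP-1 cells pretreated 1 hr with compounds (up to 57.5 uM final), then stimulated with LPS (250 ng/mL final) plus ATP (1.25 mM final); secreted IL-1B measured by AlphaLISA after 16 hr, decreased signal indicating inhibition.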
DT40 TDP1 CPT – DT40-hTDP1 cell growth loss with CPT; chicken DT40 Tdp1-/-;hTDP1 cells + 20 nM CPT, ATP luminescence, 48 h; Potency, µM (titrated, usually from 46.2 µM), actives largely listed as inhibitors; 420,000 tested, 12% active; note: nearly all actives have a fitted effect of over 55% in size
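Chicken DT40 Tdp1-/- cells complemented with human TDP1, 400 cells/well, exposed to compounds plus 20 nM camptothecin for at least 48 h at 37 C; viability read as ATP content by CellTiter-Glo luminescence.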
Numbers stand for hits; i = inactive; ? = inconclusive; nt = not tested or not shown; ! = repeats disagree; [ ] = another dose, or the depositor's remark. Unless noted, calls come from the whole dose curve; as a rule, active = well fitted curve in the direction sought with a large enough effect; inconclusive = small, poorly fitted or top-dose-only effect, or another doubt; inactive = no such curve, though single readings can be large; an effect the other way counts as inactive or inconclusive.

SMILES	HT1080 IDH1KD tx	DT40 TDP1 no CPT	HT1080NT lethal	IL-1B inflam inh	DT40 TDP1 CPT
O=C(CCC(=O)N1CCN(c2ccccn2)CC1)c1cccs1	i	i	i	i	?
CC(C)N(Cc1ccccc1)C(=O)c1nc(-c2ccc(Cl)cc2)n2c1CCCCC2	nt	18µM	nt	nt	9.2µM
CCCCOc1ccc(N2C(N)=NC(N)=NC23CCCCC3)cc1	i	6.5µM	i	i	9.2µM
COc1ccc(CSc2nc3ccncc3n2CC(=O)Nc2cc(C)cc(C)c2)cc1	nt	16µM	nt	nt	?
O=C(NCCSc1c(-c2ccc(Cl)cc2)[nH]c2ccccc12)c1ccc(S(=O)(=O)N2CCOCC2)cc1	nt	3.66µM	nt	nt	3.66µM
COc1ccc(S(=O)(=O)Nc2ccc(N3CCOCC3)nc2)cc1	i	?	i	i	i
O=C(NCCC(F)(F)F)C1Cc2c(-c3ccccc3Oc3ccccc3)ccnc2O1 (stereo unspecified)	i	?	i	?	i
CC(=O)c1ccc(N2CCN(S(=O)(=O)c3ccc4c5c3CC(=O)N5CC(C)S4)CC2)cc1 (stereo unspecified)	i	21µM	i	i	21µM
COc1cccc(-c2cnc3c(NC(C)=O)cc(-c4cccc(C(=O)NCCN(C)C)c4)cn23)c1	?	18µM	16µM	i	?
CCC1CCCCN1S(=O)(=O)c1ccc(NC(=O)c2cc(=O)c3c(C)cc(C)cc3o2)cc1 (stereo unspecified)	nt	15µM	nt	nt	i
COc1ccc(NS(=O)(=O)c2cn(C)cn2)cc1OC	i	i	i	i	i
CN1CCN(c2nc3c(c(=O)n(C)c(=O)n3C)n2CCSc2nnnn2-c2ccccc2)CC1	i	i	i	i	i
Cc1ccc(S(=O)(=O)N2CCN(C(=O)Cn3nc(C(=O)O)c4ccccc4c3=O)CC2)cc1	i	i	i	i	i
CCOC(=O)c1sc(NC(=O)Nc2ccc(Cl)cc2)nc1C	i	23µM	i	i	?
Cc1cc(C(=O)NCc2nc(-c3cccc(NC(=O)c4cc(C)oc4C)c3)oc2C)nc(C)n1	nt	21µM	nt	nt	i[9.04 µM]
O=C(Nc1cccc(NC(=O)C2CC3CCCC(C2)C3=O)n1)C1CC2CCCC(C1)C2=O (stereo unspecified)	i	18.4µM	i	i	?
O=C(Nc1cccc(Cl)c1Cl)c1cc(S(=O)(=O)NCCc2ccccc2)ccc1F	i	?	i	i	?
Cc1c(Cl)cccc1NC(=S)N1CCCN(Cc2ccccc2F)C1	i	i	i	i	i
COc1ccc(C(=O)/C=C/Nc2ccccn2)c(OC)c1	?	?	i	-63	i
CC12C=CC(=O)C=C1CCC1C3CCC(O)(C(=O)CO)C3(C)CC(O)C12F (stereo unspecified)	?	i	?	-57	i
CCOC(=O)[C@]12CCCC=C1N(Cc1ccco1)C(=O)[C@H](CC(=O)N1CCN(C(=O)c3ccco3)CC1)C2	i	i	i	i	i
CCOc1ccc(C)cc1S(=O)(=O)n1cnc2ccccc21	13µM	4.1µM	9.2µM	i	5.2µM
N#Cc1ccc(C(=O)NCCCSc2ccccc2)cc1	i	21µM	i	i	?
COc1ccc(NC(=O)COc2cccc3c2CCN(C)C3=O)c(OC)c1	i	?	i	i	13µM
Cc1cccn2c(=O)c3cc(C(=O)NCCN4CCOCC4)c(=N)n(CCN4CCOCC4)c3nc12	i	i	i	i	i
SMILES	HT1080 IDH1KD tx	DT40 TDP1 no CPT	HT1080NT lethal	IL-1B inflam inh	DT40 TDP1 CPT
Cc1ccc(NC(=S)NNC(=O)CSc2nc3ccccc3c(=O)n2-c2ccc(C)cc2)cc1	i	16.4µM	i	i	i
Cn1c(/C(C#N)=C(\O)c2cc(Cl)sc2Cl)nc2ccccc21	i	?	i	i	18µM
Cc1c(Cl)ccc2sc(NC(=O)c3ccc(S(=O)(=O)N4CCCc5ccccc54)cc3)nc12	nt	18µM	nt	nt	?
CCN1CCCC1CNCC(O)COc1ccc(C(C)(C)C)cc1C (stereo unspecified)	?	5.8µM	i	?	6.5µM
Cn1nc(C(=O)Nc2ccccc2C#N)c2c1-c1ccccc1SC2	nt	i	nt	nt	i
COc1ccc(NC(=O)CN(C)C(=O)c2cccc(S(=O)(=O)Nc3ccc(OC)cc3)c2)cc1	i	i	i	i	i
CC(=O)N1c2ccc(S(=O)(=O)NCC3CCC(C(=O)Nc4ccc(F)cc4)CC3)cc2CC1C (stereo unspecified)	nt	16µM	nt	nt	16µM
COc1cc(C(O)c2nc(-c3ccccc3OC)cs2)ccc1F (stereo unspecified)	i	?	?	i	?
O=C(NC(=O)c1ccccc1O)c1ccc(C(F)(F)F)cc1	14.6µM	7.31µM	13µM	-69.4	11.6µM
O=C(CCCO)NNc1c2ccccc2nc2ccccc12	i	?	i	i	i
Cc1cc(C)nc(NC(=NCCc2c[nH]c3ccccc23)NC(=O)Nc2ccc(Cl)cc2)n1	?	23µM	i	i	23µM
Cc1cccc(NC(=O)c2c(N)sc3c2CCC(C)C3)c1 (stereo unspecified)	nt	i	nt	nt	?
CCOC(=O)N1CCN(Cc2nc3c(c(=O)n(C)c(=O)n3C)n2Cc2ccc(F)cc2)CC1	i	?	i	i	?
COc1ccc(OC)c(CN2C(=O)c3ccccc3C2c2nnnn2-c2ccc3c(c2)OCCO3)c1 (stereo unspecified)	?	5.8µM	?	i	6.51µM
COC(=O)c1cn(C(=O)c2ccc(C)c(C)c2)c2ccccc12	i	21µM	i	i	?
CC(C)(C)c1ccc(/C=C2/SC(N3CCCC3)=NC2=O)cc1	18µM	?	16µM	nt	i
c1ccc(-c2cc3nc(NCc4cccs4)nc(NCc4ccc5occc5c4)c3s2)cc1	18.4µM	?	16.4µM	-88.7	?
CCCCc1cc(=O)oc2cc(C)cc(O)c12	i	?	i	i	?
CC1=NN(C(=O)c2ccc(Cn3cc(Br)c([N+](=O)[O-])n3)o2)C(O)(C(F)(F)F)C1 (stereo unspecified)	i	2.6µM	i	i	3.3µM
Cc1cn(C)c(CC(=O)N2CCN(c3cccc(Cl)c3)CC2)c1C(=O)O	nt	i	nt	nt	?
CC1CN(C(=S)c2cccc([N+](=O)[O-])c2)CC(C)O1 (stereo unspecified)	i	?	i	i	?
COc1ccc(CNc2ncc(-c3ccc(F)cc3)n2C)c2ccccc12	?	16µM	23µM	-82	23µM
N=c1c(C(=O)NCc2ccccc2)cc2c(=O)n3ccccc3nc2n1CCCN1CCOCC1	i	?	i	i	i
Cn1cnc2c1c(=O)n(Cc1ccc(Cl)cc1Cl)c(=O)n2C	i	i	i	i	i
COc1ccc(C)cc1NS(=O)(=O)c1cc(Br)cc2c1N(C(C)=O)C(C)C2 (stereo unspecified)	nt	18.4µM	nt	nt	?
SMILES	HT1080 IDH1KD tx	DT40 TDP1 no CPT	HT1080NT lethal	IL-1B inflam inh	DT40 TDP1 CPT
O=C(NCCCN1CCCCC1)c1sc2ncccc2c1-n1cccc1	nt	i	nt	nt	i
CCOCCCNC(=O)c1cc(Sc2cccc(Cl)c2)nc2ccccc12	nt	14.6µM	nt	nt	?
COc1ccc(-c2nn(-c3ccccc3)cc2C(=O)N(C)CC(=O)Nc2cccc(F)c2)cc1	?	?	i	i	?
CCS(=O)(=O)c1nc2ccccc2n1CC(=O)Nc1ccccc1C(=O)OC	nt	i	nt	nt	i
Cn1c(=O)c2c(=O)cc(N)[nH]c2n(C)c1=O	i	i	i	i	i
CC1O[C@@H](O[C@@H]2C(O)C[C@H](O[C@@H]3C(O)C[C@@H](OC4CC[C@@]5(C)C6CC(O)[C@@]7(C)C(C8=CC(=O)OC8)CC[C@@]7(O)C6CC[C@@H]5C4)OC3C)OC2C)CC(O)[C@H]1O (stereo partly specified)	nt	1.8µM	nt	nt	3.3µM
O=C(NCCc1ccccc1)c1nc(-c2ccc(Cl)cc2)n2c1CCCCC2	nt	10µM	nt	nt	12µM
Cc1ccc(C)c(NC(=O)CCc2ccc(S(=O)(=O)NC3CCCCC3)cc2)c1	i	?	i	i	?
